USP17 inh = human USP17-like deubiquitinase inhibition | A8MUK1 | purified USP17, Ub-rhodamine cleavage fluorescence, 3 h | hit rate 6.5% among 47,000 | inhibition, % at 50 µM
USP30 inh = human USP30 deubiquitinase inhibition; inhibition, % at 25 µM; Q70CQ3; hit rate 5.3% among 47,000; purified USP30, Ub-rhodamine cleavage fluorescence; AID 1645860
USP10 inh = human USP10 deubiquitinase inhibition. inhibition, % at 20 µM. purified USP10, Ub-rhodamine fluorescence, 60 min. AID 1645856. Q14694. hit rate 1.1% among 47,000
Target sequence (Q14694 whole entry, looked up): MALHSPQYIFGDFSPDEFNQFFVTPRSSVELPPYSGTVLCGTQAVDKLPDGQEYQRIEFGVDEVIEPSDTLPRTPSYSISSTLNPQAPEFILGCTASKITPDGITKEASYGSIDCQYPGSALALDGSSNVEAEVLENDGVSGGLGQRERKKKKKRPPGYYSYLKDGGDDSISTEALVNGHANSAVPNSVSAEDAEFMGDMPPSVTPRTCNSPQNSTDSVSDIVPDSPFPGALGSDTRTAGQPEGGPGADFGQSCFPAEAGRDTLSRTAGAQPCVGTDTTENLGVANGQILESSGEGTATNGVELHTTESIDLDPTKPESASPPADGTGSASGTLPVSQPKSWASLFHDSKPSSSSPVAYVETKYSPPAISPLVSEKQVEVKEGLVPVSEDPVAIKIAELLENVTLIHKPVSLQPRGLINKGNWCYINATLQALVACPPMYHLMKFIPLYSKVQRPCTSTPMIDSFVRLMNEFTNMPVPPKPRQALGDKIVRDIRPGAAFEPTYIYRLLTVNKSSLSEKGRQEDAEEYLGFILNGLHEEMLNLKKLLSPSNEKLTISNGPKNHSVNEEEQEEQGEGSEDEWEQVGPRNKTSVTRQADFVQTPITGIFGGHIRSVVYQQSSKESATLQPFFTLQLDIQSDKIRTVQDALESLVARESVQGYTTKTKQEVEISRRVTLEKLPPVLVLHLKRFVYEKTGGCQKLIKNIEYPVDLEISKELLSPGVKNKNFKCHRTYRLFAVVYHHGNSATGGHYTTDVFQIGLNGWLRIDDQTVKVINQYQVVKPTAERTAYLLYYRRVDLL
UCHL1 block = blocks human UCHL1 ubiquitin-rhodamine cleavage; P09936; purified UCHL1, Ub-rhodamine cleavage fluorescence; inhibition, % at 20 µM; hit rate 0.2% among 47,000; AID 1645859
USP7 block = human USP7 deubiquitinase inhibition; Q93009; purified USP7, Ub-rhodamine cleavage fluorescence; inhibition, % at 20 µM; hit rate 0.3% among 47,000; AID 1645854
USP8 block = inhibitors of human USP8 deubiquitinase; P40818; purified USP8, Ub-rhodamine cleavage fluorescence, 30 min; inhibition, % at 20 µM; hit rate 4.2% among 47,000; AID 1645853
Of the large screens only hits and unclear results are named; the others gave an inactive call. Shown are actives, neighbours in structure and some others; about 13% of the full set was active somewhere. Rule as the data show it: active = inhibition above about 30%; inactive = the rest.

COc1ccccc1CNc1ccc(S(=O)(=O)Nc2ccccc2)cc1[N+](=O)[O-]	none
O=C1COc2ccc(C(=O)NCc3ccc4c(c3)OCO4)cc2N1	none
COc1ccc(CCNC(=O)c2ccc(Cn3c(=O)c4ccccc4n(CC(=O)Nc4cc(C)[nH]n4)c3=O)cc2)cc1OC	USP17 inh 66.4, USP30 inh 64.7
COC(=O)CSc1nc2ccccc2c(=N)n1-c1ccc(Cl)cc1	none
COc1ccc(C2C3=C(CC(C)(C)CC3=O)Nc3ccccc3N2C(=O)c2ccccc2)cc1 (configuration not stated)	USP17 inh 35.3
COc1ccc(-c2c(-c3cccc([N+](=O)[O-])c3)cn3ccc4cc(OC)c(OC)cc4c23)cc1OC	none
Cc1ccc(NC(=O)C2CCN(S(C)(=O)=O)c3cc(C)ccc3O2)cc1 (configuration not stated)	none
COc1ccc(C(=O)Nc2ccccc2C(=O)NC(Cc2ccc(O)cc2)C(=O)NNC(=O)c2ccccc2Cl)cc1 (configuration not stated)	USP17 inh 82, USP30 inh 69, USP10 inh 62, USP8 block 59
O=c1ccc(-c2nnc3c4ccccc4c(Cc4ccccc4)nn23)n[nH]1	USP8 block 59
CCCc1cc(=O)n2[nH]c(-c3ccc(C)cc3)cc2n1	USP17 inh 43
Cc1ccc(C(=O)[C@H]2C(c3ccccc3OCC#N)=NO[C@]23C(=O)Nc2ccccc23)cc1	USP17 inh 41.6
CC(C)NC(=O)C1(Cc2ccc(-c3ccccc3)cc2)CCN(C(=O)c2cccnc2)CC1	none
CC(=O)c1sc(NC(=O)/C=C/c2ccccc2)nc1-c1ccccc1	USP17 inh 74
Cc1cccc(C)c1NS(=O)(=O)c1ccc2c(c1)NC(=O)CC(C)S2 (configuration not stated)	none
O=C(NCc1ccccc1Cl)c1ccc2cn[nH]c2c1	none
COc1cnc(CSc2ccccc2)cc1OCC(=O)Nc1ccc(F)cc1F	USP17 inh 34, USP30 inh 36
COc1ccccc1NS(=O)(=O)c1cc([N+](=O)[O-])ccc1NCC1COc2ccccc2O1 (configuration not stated)	none
COc1cccc(/C=C/C(=O)Nc2ccc(N3CCOCC3)cc2)c1OC	USP17 inh 30.4
Cc1cc(NC(=O)c2ccccc2F)ccc1-c1cc2ccccc2oc1=O	none
Cc1cccc(C)c1NC(=O)CCc1nc(CSc2nc3ccccc3o2)no1	USP30 inh 31.4
Cc1cc(NC(=O)c2[nH]nc3c2CCc2ccccc2-3)no1	USP17 inh 64
COCCCn1c(C(=O)NCc2ccc(F)cc2)cc2c(=O)n3ccccc3nc21	USP17 inh 37.8
CC1CCN(C(=O)Nc2ccc3ccccc3c2)Cc2nc3ccccc3n21 (configuration not stated)	USP30 inh 33
CC(C)C(=O)N1CCc2cc(-c3csc(NC(=O)CN4CCc5ccccc5C4)n3)ccc21	USP8 block 50
COc1ccc(CCNC(=O)CSc2nnc(NC(=O)c3ccccc3OC)s2)cc1OC	USP30 inh 32
Cc1ccc2c(C)c(C(=O)Nc3ccc4c(c3)NC(=O)CO4)oc2c1C	none
CCC(C)c1ccc(NC(=O)COc2nc3ccccc3nc2C)cc1 (configuration not stated)	USP17 inh 47
Cc1ccc(Cl)cc1-n1ncc2c1ncn1nc(C3CCCCC3)nc21	USP17 inh 34.2, USP8 block 70.0
CC(C)n1ncc2cc(NC(=O)c3ccccc3C(=O)c3ccc(F)cc3)cnc21	none
CC1CCN(S(=O)(=O)c2ccc3[nH]cc(C(=O)NCc4ccco4)c(=O)c3c2)CC1	USP17 inh 54.7
Cc1ccc(CNC(=O)CCc2nc3c(C)nn(-c4ccccc4)c3n(C)c2=O)cc1	none
Cc1cc(C)cc(-n2ccn3cc(-c4cccc(Cl)c4)nc3c2=O)c1	USP17 inh 45
O=C(C1CC1)N1CCC2(COCc3cnc(-c4ccccc4)nc32)C1 (configuration not stated)	none
COc1ccc(C(=O)Nc2cccc(C(=O)OCC(=O)c3ccc(Br)cc3)c2)cc1OC	USP17 inh 34.2
Cc1cc(C(=O)N2CC[C@@H]3Oc4ccccc4S(=O)(=O)N(CC4CC4)[C@H]3CC2)no1	none
O=C(Nc1cccc(F)c1)c1ncoc1-c1ccco1	USP17 inh 54.4
O=C(NC1CCCCC1)C(c1ccccc1F)N(Cc1cccnc1)C(=O)Cc1c[nH]c2ccccc12 (configuration not stated)	none
COc1ccc(C2CC(=O)Nc3ccc4ccccc4c32)c(OC)c1OC (configuration not stated)	USP17 inh 37.4, USP30 inh 68.2
Cc1ccc(NC(=O)CCc2nc(CSc3nnc(-c4ccccc4)o3)no2)cc1C	USP30 inh 30.6
Cc1cccc(C(=O)Nc2c(C)nn(Cc3cccc4ccccc34)c2C)c1	none
Cc1ccc(-c2nc(NC(=O)c3ccccn3)sc2C)cc1	none
O=C(Cc1ccc(F)c(F)c1)NCc1cnc(C2CCCCO2)nc1 (configuration not stated)	none
CO[C@@H]1[C@@H](O[C@@H]2O[C@H](C)[C@@H](O[C@H]3C[C@@](C)(O)[C@@H](O)[C@H](C)O3)[C@H](N(C)C)[C@H]2O)[C@@H](CC=O)C[C@@H](C)[C@@H](O[C@H]2CC[C@H](N(C)C)[C@@H](C)O2)/C=C/C=C/C[C@@H](C)OC(=O)C[C@H]1O	none
COc1ccc(-c2nn3c(N4CCN(c5ccccn5)CC4)cc(C)nc3c2C)cc1	USP17 inh 84 (no result: USP30 inh)
Cc1ccc(NC(=O)N2CCC(c3nc(C(=O)N(C)C)c(C)o3)CC2)cc1Cl	none
CSc1cccc(NC(=O)c2cc(-c3cccnc3)n[nH]2)c1	USP17 inh 79, USP30 inh 65, USP8 block 97 (no result: USP7 block)
Cc1nc(-c2cccc(NC(=O)c3ccc(C)c(NC(=O)c4ccco4)c3)c2)cs1	USP17 inh 43
CC(=O)Nc1ccc(S(=O)(=O)N2CCC3(CC2)OC(=O)Nc2ccccc23)cc1	none
Cc1ccc(NC(=O)c2ccc(C)c(C)c2)cc1C	none
O=C(Nc1c(C(=O)Nc2ccc3c(c2)OCO3)oc2ccccc12)c1cc2ccccc2o1	USP8 block 79
O=C(COc1ccc(Cl)cc1)Nc1ccc(-c2cn3cccnc3n2)cc1	USP17 inh 35, USP8 block 53
CCOC(=O)c1ccc(S(=O)(=O)N(CCO)Cc2cc3cc(C)c(C)cc3[nH]c2=O)cc1	none
Cc1cccc(S(=O)(=O)N2CCCn3nnc(CN4CCCCC4)c3C2)c1	none
CCCSc1nc(NCCCN2CCOCC2)c2c3c(sc2n1)COC(C)(C)C3	none
O=C(NCCCN1CCCC1)c1ccc(CS(=O)(=O)c2ccc(Br)cc2)o1	USP17 inh 39.7
COc1ccc(NC(=O)C2=Cc3ccccc3OC2)cc1	USP30 inh 33.6
O=C(Cn1c(=O)n(Cc2ccc3c(c2)OCO3)c(=O)c2ccccc21)NCC1CCCO1 (configuration not stated)	none
CCCCCCCC/C=C\CCCCCCCc1cc(O)cc(O)c1C(=O)O	none
Cc1ccc(NC(=O)c2cc3c(s2)-c2ccccc2OC3)c(Cl)c1	USP30 inh 41.4

Assay outcomes: PubChem BioAssay, Buhrlage Lab, Dana-Farber Cancer Institute and Novartis Institutes for BioMedical Research (Cambridge, Mass)
